Assay results as given in the supplement of paper PMC11732987, “Enantioselective OTUD7B fragment discovery through chemoproteomics screening and high-throughput optimisation” (Communications Chemistry, 2025).

Assays:
Assay in all cases: log2 ratio of Biotin-Ahx-Ub-VS probe labelling (fragment/DMSO); higher = less target engagement (more negative = stronger competition), active = hit call of the paper (q ≤ 0.05, log2 ratio ≤ -1)
Conditions in all cases: compound concentration: 200 uM; treatment time: 3 h
USP19 = target: T1, USP19 (UniProt O94966)
T1 sequence (whole entry): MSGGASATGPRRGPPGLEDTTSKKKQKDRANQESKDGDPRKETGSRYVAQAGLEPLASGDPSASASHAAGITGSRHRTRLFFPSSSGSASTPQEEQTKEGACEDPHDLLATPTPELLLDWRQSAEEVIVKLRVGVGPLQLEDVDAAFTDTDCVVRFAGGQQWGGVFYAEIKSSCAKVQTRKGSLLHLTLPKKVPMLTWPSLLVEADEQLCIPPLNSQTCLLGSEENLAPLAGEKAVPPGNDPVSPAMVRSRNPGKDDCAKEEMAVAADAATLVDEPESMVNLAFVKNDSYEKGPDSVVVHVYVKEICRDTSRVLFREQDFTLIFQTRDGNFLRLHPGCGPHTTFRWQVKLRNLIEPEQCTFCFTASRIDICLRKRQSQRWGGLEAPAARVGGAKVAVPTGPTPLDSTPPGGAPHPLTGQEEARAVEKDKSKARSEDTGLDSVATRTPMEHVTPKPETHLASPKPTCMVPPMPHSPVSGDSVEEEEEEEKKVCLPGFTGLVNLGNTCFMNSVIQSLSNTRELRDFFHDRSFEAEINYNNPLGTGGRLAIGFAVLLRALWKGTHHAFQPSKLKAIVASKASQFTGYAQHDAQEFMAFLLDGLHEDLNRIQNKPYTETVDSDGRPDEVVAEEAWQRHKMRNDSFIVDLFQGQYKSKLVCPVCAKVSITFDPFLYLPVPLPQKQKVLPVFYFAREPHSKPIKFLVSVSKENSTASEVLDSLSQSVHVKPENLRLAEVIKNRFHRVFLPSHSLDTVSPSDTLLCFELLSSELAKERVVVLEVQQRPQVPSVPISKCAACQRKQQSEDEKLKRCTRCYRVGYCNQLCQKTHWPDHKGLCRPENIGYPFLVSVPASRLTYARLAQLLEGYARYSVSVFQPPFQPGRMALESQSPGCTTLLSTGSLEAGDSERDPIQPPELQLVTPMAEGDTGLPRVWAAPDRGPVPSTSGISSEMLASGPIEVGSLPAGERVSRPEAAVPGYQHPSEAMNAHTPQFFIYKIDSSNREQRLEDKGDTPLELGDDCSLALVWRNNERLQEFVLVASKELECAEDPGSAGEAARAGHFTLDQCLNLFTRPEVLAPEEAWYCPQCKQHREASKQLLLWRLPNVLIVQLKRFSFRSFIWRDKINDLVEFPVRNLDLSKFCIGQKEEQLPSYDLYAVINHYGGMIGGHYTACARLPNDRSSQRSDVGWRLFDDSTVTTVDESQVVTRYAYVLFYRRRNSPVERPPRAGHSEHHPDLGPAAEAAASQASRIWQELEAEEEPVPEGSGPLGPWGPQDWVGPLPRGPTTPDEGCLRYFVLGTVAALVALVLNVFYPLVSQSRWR
Procedure, shortened: (§1)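 Fragment (200 µM) or vehicle was incubated for 3 h with triplicate HEK293T lysate samples of 495 µg, which were then treated with Biotin-Ahx-Ub-VS at 0.5 µM final for 1 h. Labelled DUBs were enriched on NeutrAvidin, digested with LysC and trypsin, and analysed by diaPASEF LC-MS/MS. Values are average log2 fragment/vehicle ratios from an unpaired t-test on global-median-normalised Spectronaut label-free quantities, using proteins with ≥2 unique peptides.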

USP22 = target: T2, USP22 (UniProt Q9UPT9)
T2 sequence (whole entry): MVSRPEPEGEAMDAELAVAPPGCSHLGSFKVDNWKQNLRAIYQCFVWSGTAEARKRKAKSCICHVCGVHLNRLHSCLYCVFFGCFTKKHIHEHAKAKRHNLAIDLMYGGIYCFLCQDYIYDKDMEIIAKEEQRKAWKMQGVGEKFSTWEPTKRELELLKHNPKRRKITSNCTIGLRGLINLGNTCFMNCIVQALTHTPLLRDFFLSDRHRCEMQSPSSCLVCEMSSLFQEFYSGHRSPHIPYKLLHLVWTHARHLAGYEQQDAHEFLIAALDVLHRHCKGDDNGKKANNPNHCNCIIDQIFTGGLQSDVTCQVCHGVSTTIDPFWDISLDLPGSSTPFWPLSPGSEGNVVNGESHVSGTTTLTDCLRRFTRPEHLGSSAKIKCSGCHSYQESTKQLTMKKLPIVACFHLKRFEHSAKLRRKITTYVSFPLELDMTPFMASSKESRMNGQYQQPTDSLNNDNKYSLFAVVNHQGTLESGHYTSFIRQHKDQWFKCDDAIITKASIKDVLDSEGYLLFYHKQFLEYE
Procedure, shortened: as §1

USP24 = USP24 (UniProt Q9UPU5)
Procedure, shortened: as §1

USP25 = target: T3, USP25 (UniProt Q9UHP3)
T3 sequence (whole entry): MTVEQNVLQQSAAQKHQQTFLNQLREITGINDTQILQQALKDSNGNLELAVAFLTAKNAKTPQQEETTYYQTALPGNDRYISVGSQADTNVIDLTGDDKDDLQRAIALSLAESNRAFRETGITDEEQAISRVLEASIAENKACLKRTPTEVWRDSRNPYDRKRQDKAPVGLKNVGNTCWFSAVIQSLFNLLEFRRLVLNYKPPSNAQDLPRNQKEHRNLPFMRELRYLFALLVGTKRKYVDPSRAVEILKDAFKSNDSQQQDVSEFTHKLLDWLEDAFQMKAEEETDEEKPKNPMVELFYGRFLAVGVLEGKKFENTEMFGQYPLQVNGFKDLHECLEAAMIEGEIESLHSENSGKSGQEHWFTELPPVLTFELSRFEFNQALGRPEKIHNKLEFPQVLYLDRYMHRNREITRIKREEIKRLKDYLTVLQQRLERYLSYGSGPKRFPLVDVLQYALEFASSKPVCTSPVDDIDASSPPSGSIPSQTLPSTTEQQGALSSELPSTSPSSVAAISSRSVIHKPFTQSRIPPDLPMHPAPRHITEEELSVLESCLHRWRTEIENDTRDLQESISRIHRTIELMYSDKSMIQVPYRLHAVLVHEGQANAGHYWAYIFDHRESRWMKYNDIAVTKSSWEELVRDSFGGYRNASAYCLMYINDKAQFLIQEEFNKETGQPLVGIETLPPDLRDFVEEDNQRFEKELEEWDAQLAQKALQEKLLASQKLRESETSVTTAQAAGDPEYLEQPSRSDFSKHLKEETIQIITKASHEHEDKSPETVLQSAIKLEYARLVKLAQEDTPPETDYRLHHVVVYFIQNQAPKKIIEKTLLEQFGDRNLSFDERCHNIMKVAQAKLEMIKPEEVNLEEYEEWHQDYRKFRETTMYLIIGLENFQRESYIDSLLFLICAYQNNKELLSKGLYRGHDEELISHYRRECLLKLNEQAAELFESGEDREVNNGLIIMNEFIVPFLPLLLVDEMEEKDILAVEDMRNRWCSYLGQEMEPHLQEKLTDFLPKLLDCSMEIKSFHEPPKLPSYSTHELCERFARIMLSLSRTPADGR
Procedure, shortened: as §1

USP28 = target: T4, USP28 (UniProt Q96RU2)
T4 sequence (whole entry): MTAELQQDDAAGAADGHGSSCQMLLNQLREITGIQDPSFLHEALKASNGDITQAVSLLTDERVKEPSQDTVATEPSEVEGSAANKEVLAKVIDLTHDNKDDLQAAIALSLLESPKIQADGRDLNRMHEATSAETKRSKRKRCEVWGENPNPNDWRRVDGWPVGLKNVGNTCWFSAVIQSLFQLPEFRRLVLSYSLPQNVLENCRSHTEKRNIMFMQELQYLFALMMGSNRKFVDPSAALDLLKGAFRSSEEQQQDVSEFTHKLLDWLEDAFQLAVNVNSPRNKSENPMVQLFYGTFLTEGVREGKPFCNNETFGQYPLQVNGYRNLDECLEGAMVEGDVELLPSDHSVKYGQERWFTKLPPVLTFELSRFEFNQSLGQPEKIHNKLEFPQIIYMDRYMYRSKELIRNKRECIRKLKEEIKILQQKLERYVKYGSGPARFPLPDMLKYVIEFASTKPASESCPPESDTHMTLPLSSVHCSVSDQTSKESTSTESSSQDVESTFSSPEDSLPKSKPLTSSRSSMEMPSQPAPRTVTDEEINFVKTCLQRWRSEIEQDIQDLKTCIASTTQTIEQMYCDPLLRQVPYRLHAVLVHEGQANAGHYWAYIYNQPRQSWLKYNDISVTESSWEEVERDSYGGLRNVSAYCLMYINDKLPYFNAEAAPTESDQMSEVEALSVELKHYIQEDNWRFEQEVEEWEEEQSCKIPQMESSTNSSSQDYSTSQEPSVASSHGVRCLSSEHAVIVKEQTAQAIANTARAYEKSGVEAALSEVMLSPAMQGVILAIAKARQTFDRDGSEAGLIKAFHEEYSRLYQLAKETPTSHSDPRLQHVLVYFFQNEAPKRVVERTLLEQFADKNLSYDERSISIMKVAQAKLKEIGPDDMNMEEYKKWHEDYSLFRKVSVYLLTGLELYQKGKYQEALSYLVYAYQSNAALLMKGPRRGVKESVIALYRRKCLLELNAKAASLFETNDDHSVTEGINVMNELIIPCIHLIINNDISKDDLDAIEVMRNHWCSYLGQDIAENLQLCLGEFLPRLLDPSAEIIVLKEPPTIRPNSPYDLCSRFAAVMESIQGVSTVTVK
Procedure, shortened: as §1

Measured: log2 ratio of Biotin-Ahx-Ub-VS probe labelling

Sequence of USP24 (Q9UPU5 whole entry): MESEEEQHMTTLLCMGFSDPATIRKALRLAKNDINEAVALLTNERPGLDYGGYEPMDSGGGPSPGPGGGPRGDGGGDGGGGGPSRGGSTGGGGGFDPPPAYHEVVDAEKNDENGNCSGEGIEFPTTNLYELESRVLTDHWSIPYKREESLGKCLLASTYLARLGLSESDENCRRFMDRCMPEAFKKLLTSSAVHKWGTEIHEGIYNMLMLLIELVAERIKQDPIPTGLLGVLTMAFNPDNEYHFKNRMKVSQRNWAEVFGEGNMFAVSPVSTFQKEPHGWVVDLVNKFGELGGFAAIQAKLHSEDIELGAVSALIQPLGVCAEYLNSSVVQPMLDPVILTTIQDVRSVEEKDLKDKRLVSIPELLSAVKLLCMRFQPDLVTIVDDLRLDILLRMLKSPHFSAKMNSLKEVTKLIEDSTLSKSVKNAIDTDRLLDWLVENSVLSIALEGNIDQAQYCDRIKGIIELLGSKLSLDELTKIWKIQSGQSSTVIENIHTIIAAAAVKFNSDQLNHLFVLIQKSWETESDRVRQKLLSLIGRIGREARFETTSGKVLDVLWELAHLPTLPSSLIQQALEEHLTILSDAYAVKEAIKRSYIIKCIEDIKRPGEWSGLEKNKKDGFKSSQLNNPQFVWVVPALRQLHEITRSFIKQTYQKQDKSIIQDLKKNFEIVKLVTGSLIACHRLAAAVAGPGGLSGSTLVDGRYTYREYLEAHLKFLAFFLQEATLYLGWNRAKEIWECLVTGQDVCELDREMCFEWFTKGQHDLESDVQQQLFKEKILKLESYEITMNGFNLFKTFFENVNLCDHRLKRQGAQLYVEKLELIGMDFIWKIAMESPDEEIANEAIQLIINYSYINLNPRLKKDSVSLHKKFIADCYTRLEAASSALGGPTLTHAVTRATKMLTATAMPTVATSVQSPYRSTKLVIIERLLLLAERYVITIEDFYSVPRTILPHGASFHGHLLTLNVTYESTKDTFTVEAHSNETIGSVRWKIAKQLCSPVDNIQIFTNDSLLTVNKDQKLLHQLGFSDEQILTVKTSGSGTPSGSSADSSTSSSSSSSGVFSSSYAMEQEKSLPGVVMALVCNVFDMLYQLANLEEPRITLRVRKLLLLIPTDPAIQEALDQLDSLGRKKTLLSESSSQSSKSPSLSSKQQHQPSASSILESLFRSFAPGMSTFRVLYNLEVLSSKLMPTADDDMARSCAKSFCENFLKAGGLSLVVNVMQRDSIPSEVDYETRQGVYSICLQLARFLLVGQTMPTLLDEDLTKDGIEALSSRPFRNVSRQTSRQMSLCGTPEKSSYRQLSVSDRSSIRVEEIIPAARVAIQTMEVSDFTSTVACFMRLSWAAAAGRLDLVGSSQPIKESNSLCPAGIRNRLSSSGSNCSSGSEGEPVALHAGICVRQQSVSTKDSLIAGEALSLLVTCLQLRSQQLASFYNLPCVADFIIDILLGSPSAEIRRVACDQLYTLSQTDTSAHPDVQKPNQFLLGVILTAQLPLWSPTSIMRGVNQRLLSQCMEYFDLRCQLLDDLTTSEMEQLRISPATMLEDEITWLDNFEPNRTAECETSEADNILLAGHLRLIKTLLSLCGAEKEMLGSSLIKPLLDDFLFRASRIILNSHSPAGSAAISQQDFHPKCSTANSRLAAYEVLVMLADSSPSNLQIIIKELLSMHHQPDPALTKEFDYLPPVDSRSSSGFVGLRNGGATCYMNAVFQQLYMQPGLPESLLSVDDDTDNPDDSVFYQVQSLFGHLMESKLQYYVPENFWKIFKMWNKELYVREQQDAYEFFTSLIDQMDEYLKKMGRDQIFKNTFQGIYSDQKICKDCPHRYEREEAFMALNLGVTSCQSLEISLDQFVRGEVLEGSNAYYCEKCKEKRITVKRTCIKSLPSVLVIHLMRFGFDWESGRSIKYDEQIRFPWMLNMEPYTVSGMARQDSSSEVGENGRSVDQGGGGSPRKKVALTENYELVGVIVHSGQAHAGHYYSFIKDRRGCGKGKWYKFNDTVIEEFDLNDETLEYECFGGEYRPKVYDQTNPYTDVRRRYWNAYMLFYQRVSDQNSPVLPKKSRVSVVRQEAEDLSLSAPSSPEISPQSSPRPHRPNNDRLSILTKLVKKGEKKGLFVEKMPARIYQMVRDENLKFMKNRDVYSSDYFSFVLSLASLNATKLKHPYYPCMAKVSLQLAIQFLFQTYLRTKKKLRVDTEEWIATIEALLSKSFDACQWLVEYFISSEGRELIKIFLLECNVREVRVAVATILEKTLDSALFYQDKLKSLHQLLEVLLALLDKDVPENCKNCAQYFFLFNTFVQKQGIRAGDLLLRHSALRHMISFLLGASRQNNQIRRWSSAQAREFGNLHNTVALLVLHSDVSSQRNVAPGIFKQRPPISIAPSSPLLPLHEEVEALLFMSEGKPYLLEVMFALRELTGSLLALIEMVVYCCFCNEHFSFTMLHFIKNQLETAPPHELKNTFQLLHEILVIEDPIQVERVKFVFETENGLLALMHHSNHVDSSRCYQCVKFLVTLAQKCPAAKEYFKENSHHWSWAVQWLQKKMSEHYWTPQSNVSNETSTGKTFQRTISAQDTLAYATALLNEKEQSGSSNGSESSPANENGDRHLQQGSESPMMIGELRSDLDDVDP

CC(O)CC1CCN(C(=O)CCl)CC1 (stereo not given)
inactive: USP19 -0.322 | USP22 0.037 | USP24 -0.234 | USP25 -0.398 | USP28 -0.223
